Measured values as given in ChEMBL document CHEMBL1201862, “PubChem BioAssay data set” (2004).
Among all 44,000 sequences or so, about 2,900 (6.6%) were called active. Cut-off read from the data, not from the text of the source: active = GI50 up to about 1.1 µM and inactive = higher. Only a sample is shown. Results with a measured potency or affinity are listed apart.

Each substance was assayed on NCI/ADR-RES.

Row | Substance | GI50
1 | CISPLATIN, CHEMBL11359 | 4.93 µM
2 | [Bis(aminomethyl)tetramethylenesilane]dichloropaltinum(II), CHEMBL2146205 | 5.22 µM
3 | [Bis(aminomethyl)tetramethylenesilane]tetrachloropaltinum(IV), CHEMBL2146189 | 5.69 µM
4 | [Bis(aminomethyl)pentamethylenesilane]tetrachloropaltinum(IV), CHEMBL2146204 | 1.91 µM
5 | [Bis(aminomethyl)pentamethylenesilane]dichloropaltinum(II), CHEMBL2146202 | 14.3 µM
6 | [Bis(aminomethyl)dimethylsilane]tetrachloroplatinum(IV), CHEMBL2146190 | 15 µM
